Assay outcomes as filed in PubChem.
Sampled rows, rich in hits. Any-hit rate of the full collection: about 19%.
DT40 TDP1 CPT: growth inhibition of DT40 Tdp1-/-;hTDP1 cells with camptothecin (screen for TDP1 inhibitors) | chicken DT40 Tdp1-/-;hTDP1 cells + 20 nM CPT, ATP luminescence, 48 h | Potency, µM (titrated, usually from 46.2 µM), for inactives: at the highest dose activity change, negative = growth inhibition, usual class: inhibitors | 420,000 tested, 12% active | AID 686979; note: potency is the fitted concentration of half-maximal effect; % is set by controls: 0 for no effect and ±100 for the full control effect; nearly all actives have a fitted effect of over 55% in size
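Cell growth measured by CellTiter-Glo luminescence after a minimum 48 h, 37 C compound exposure with 20 nM CPT in Tdp1-knockout DT40 cells stably expressing hTDP1, seeded 400/well; qHTS titration format.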
MCF10A rerep: inducers of DNA re-replication in MCF 10A breast cells; AID 624296; MCF 10A DNA re-replication, Hoechst nuclear intensity, 48 h; 350,000 tested, 2.9% active; Potency, µM (highest dose often 46.1 µM), for inactives: at the top dose activity, positive = re-replication, most hits filed as activators; note: potency is the fitted concentration of half-maximal effect; % of control where 0% means no effect; nearly all actives have a fitted effect of over 50% in size
BCR signal inh: inhibitors of chronic active B-cell receptor signaling; Potency, µM (titrated, usually from 46.1 µM), for the others: at the top dose activity change, negative = inhibition, most hits filed as inhibitors; AID 493014; ABC-DLBCL IkBa-CBG/CBR reporter, luminescence ratio, 4 h; 340,000 tested, 0.05% active; active = well fitted inhibition curve with a large enough effect in the signal ratio, with a control signal flat, not every such curve was filed as active; inconclusive = small, poorly fitted or top-dose-only effect, or effect the other way, or a change in a side signal; the % refers to the signal ratio;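 note: potency is the fitted concentration of half-maximal effect; plate controls were basal doxycycline-induced cells for no effect and cells given 10 µM MG132 for full effect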
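Concentration-response series (up to 46 uM) were applied to TMD8 dual-reporter cells for 4 h at 37C with doxycycline. Green/red ratio, after filter-overlap correction, defined %Activity; red signal alone was normalised to basal cells and zero luminescence.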
SW480 rereplic: inducers of DNA re-replication in SW480 colon cancer cells; SW480 DNA re-replication, Hoechst DNA content imaging, 48 h; Potency, µM (series often up to 46.1 µM), inactives show top-dose re-replication activation, usual class: activators; 340,000 tested, 1.8% active; note: potency is the fitted concentration of half-maximal effect; % of control where 0% means no effect; nearly all actives have a fitted effect of over 55% in size
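Treated cells incubate 48 hr (37 C, 5% CO2), are stained 40 min with Hoechst, and nuclear fluorescence is enumerated; a rise in nuclei with high DNA signal marks re-replication.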
DT40 TDP1 no CPT: qHTS for Inhibitors of human tyrosyl-DNA phosphodiesterase 1 (TDP1): qHTS in cells in absence of CPT; 420,000 tested, 15% active; DT40 Tdp1-/- hTDP1 cells, no CPT, ATP luminescence, 48 h; Potency, µM (top dose mostly 46.2 µM), without a hit: at the highest dose activity change, negative = growth inhibition, hits mostly inhibitors; AID 686978, 2013; note: potency is the fitted concentration of half-maximal effect; % is set by controls: 0 for no effect and ±100 for the full control effect; nearly all actives have a fitted effect of over 55% in size
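DT40 Tdp1-/-;hTDP1 cells, no CPT (DMSO vehicle only), 400 cells/well; compounds pin-transferred; ≥48 hr, 37 °C; CellTiter-Glo 30 min RT dark, luminescence read.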
IL-1B inflam inh: inflammasome signaling inhibition, IL-1 beta readout | 360,000 tested, 4.7% active | activity change, % at 57.5 µM | THP-1 LPS/ATP IL-1B secretion, AlphaLISA, 16 h; hits give low values; in the data active = activity change below about -50%; inconclusive = mostly about -30% to -49%; note: % is set by controls: 0 for no effect and ±100 for the full control effect
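THP-1 cells pretreated 1 hr with compounds (up to 57.5 uM final), then stimulated with LPS (250 ng/mL final) plus ATP (1.25 mM final); secreted IL-1B measured by AlphaLISA after 16 hr, decreased signal indicating inhibition.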
The depositor's hits bear a star; ? = inconclusive; nt = not tested or not shown; [ ] = remark or other dose. Unless noted, calls come from the whole dose curve; as a rule, active = well fitted curve in the direction sought with a large enough effect; inconclusive = small, poorly fitted or top-dose-only effect, or another doubt; inactive = no such curve, though single readings can be large; an effect the other way counts as inactive or inconclusive.

SMILES	DT40 TDP1 CPT	MCF10A rerep	BCR signal inh	SW480 rereplic	DT40 TDP1 no CPT	IL-1B inflam inh
Cc1sc2ncn(CC(=O)N(C)c3ccc(C(C)C)cc3)c(=O)c2c1S(=O)(=O)N1CCC(C)CC1	23µM*	nt	nt	nt	23µM*	nt
O=C(CSc1oc(-c2ccccc2)nc1S(=O)(=O)c1ccccc1)c1ccccc1	12µM*	nt	nt	nt	15µM*	nt
CCOC(=O)c1ccc(N[C@@H]2CCN3C(=O)c4ccccc4[C@@H]3C[C@H]2O)cc1	-3%	3%	-1%	?	-14%	-10
CCN1CCCC1CNC(=O)c1cnn(-c2ncc3c(n2)-c2ccc(OC)cc2CC3)c1C1CC1 (stereo unspecified)	15%[9.04 µM]	nt	nt	nt	-21%	nt
CCOC(=O)c1cc(-c2ccc(OC)cc2)n(CCC(=O)Nc2ccc(OC)cc2OC)c1C	21µM*	nt	?	nt	21µM*	nt
CCOc1ccc(C(=O)n2cc(C(=O)OC)c3ccccc32)cc1OCC	?	12%	-10%	-6%	?	-4
Cn1c(C(=O)N2CCN(Cc3ccccc3)CC2)cc2c(=O)n(C)c3ccccc3c21	18µM*	-7%	-2%	-3%	?	-18
CC(C)(C)C1CCN2CCC[C@](c3ccccc3)(C1)C2OCCCO (stereo partly specified)	?	nt	nt	nt	?	6
COc1ccc(-n2cc(C(=O)c3cc4ccccc4oc3=O)c(C(C)=O)n2)cc1	23µM*	16%	-8%	-6%	?	?
O=C(CN1C(=O)NC2(CCCC2)C1=O)OCCOc1ccc(Br)cc1	15µM*	6%	-1%	-21%	18µM*	-9
CN1CCN(C(=O)c2ccc3c(c2)N(Cc2ccc(F)cc2)C(=O)c2ccccc2S3=O)CC1 (stereo unspecified)	3%	-1%	-1%	-2%	-24%	-14
CN(C)S(=O)(=O)c1ccc(C(=O)Nc2cc(S(=O)(=O)Nc3ccccc3Cl)ccc2N2CCCCC2)cc1	8.2µM*	-1%	3%	?	16µM*	-4
COC(=O)c1ccc(CCc2cc(O)ccc2O)cc1	2.9µM*	?	nt	?	5.2µM*	?
O=C(C=Cc1ccccc1)c1cc(Br)ccc1O	?	?	nt	?	?	-22
COc1ccc(N)c2c1C(=O)c1ccccc1C2=O	?	12%	?	2%	?	-85*
Cc1cc(=O)oc2cc(NC(=O)Cc3ccccc3)ccc12	9%	0%	0%	5%	-20%	-3
N#Cc1c(Oc2ccc3ccccc3c2)sc(C(=O)c2ccccc2)c1N	?	?	-7%	12%	?	-107*
CS(=O)(=O)N(CC(=O)N1CCCC1)Cc1ccc(Cl)c(Cl)c1	-29%	-4%	-1%	0%	?	3
COc1ccc(N(C(=O)c2snc(C(N)=O)c2N)C(C(=O)NC2CCCC2)c2cccs2)cc1OC (stereo unspecified)	15%	-11%	-1%	-6%	1%	-13
CCOC(=O)C1(C)CCCN(C(=O)c2cccnc2)C1 (stereo unspecified)	-16%	nt	nt	nt	17%	2
CCCCn1c(N)c(N(CC(C)C)C(=O)c2cccs2)c(=O)[nH]c1=O	-14%	-1%	0%	-3%	-15%	7
COc1ccc(Cl)cc1NS(=O)(=O)c1cc(-c2cc(C)no2)ccc1C	6.5µM*	nt	nt	nt	7.3µM*	nt
COc1cc(OC)cc(C(=O)N[C@H](C(=O)NC2CCCc3ccccc32)C(C)C)c1 (stereo partly specified)	?	8%	8%	?	16µM*	16
